# Laboratory results published in the antibiotic and cytotoxicity screens of Wong et al. (2023).
# The campaign covered roughly 39,000 compounds. About 3,300 (8.5%) were called active. For the sample, actives were picked, then their nearest neighbours and some compounds at random.
# Test system: HepG2
# Experiment: cytotoxicity call (relative viability < 0.9)
# Settings: 10 µM
row,Compound,cytotoxicity call
1,Cc1ccc(S(=O)(=O)N(C)C[C@@H]2OCCCC[C@@H](C)Oc3ccc(NC(=O)c4ccccc4)cc3C(=O)N([C@@H](C)CO)C[C@@H]2C)cc1,inactive
2,COc1ccccc1C(=O)Nc1ccc2c(c1)C(=O)N(C)[C@H]1CC[C@@H](CC(=O)NCCc3ccncc3)O[C@@H]1CO2,inactive
3,C[C@H]1CN([C@@H](C)CO)C(=O)c2cc(NS(=O)(=O)c3ccc(Cl)cc3)ccc2O[C@@H]1CN(C)S(C)(=O)=O,inactive
4,c1csc(Cn2cccc2)c1,inactive
5,COC(=O)c1c(C)cc(OC)cc1O,inactive
6,Cc1noc(C)c1NC(=O)N(C)C[C@@H]1Oc2ccc(NS(=O)(=O)c3ccccc3)cc2CC(=O)N([C@H](C)CO)C[C@@H]1C,inactive
7,Cc1ccc(S(=O)(=O)N2C[C@H](O)COC[C@H]3O[C@@H](CC(=O)NCc4ccc5c(c4)OCO5)CC[C@@H]32)cc1,inactive
8,CC(C)NC(=O)N(C)C[C@H]1Oc2c(NS(=O)(=O)c3ccc(F)cc3)cccc2C(=O)N([C@H](C)CO)C[C@@H]1C,inactive
9,C[C@@H]1CN([C@@H](C)CO)C(=O)Cc2cc(NC(=O)Cc3cn(C)c4ccccc34)ccc2O[C@@H]1CN(C)Cc1ccc(Oc2ccccc2)cc1,active
10,CCO[C@H]1OC(C(=O)N2CCN(Cc3ccc4c(c3)OCO4)CC2)=C[C@@H](c2ccc(C(F)(F)F)cc2)[C@@H]1CCCOC(=O)NCCCCCC(=O)NO,inactive
11,C/C=C/c1ccc2c(c1)O[C@@H](CN(C)S(=O)(=O)c1ccccc1OC)[C@H](C)CN([C@@H](C)CO)S2(=O)=O,inactive
12,C[C@H](CO)N1C[C@H](C)[C@H](CN(C)Cc2ccc(-c3ccccc3)cc2)Oc2ccc(NC(=O)Cc3ccccc3)cc2CC1=O,inactive
13,C[C@@H]1CN([C@@H](C)CO)C(=O)c2cc(NC(=O)Nc3ccccc3)ccc2O[C@@H](C)CCCCO[C@H]1CN(C)Cc1ccc(C(F)(F)F)cc1,inactive
14,COc1ccc2c3c(n(c2c1)C)[C@H](CO)N(C[C@]13CCN(CC1)C(=O)c1ccncc1)C(=O)C1CCOCC1,inactive
15,C[C@H]1[C@H]([Si](C)(C)F)[C@@H](CCO)O[C@]12C(=O)N(Cc1cccc(N3C(=O)COc4ccccc43)c1)c1ccccc12,inactive
16,C[C@H](CO)N1C[C@H](C)[C@@H](CN(C)C(=O)Nc2cccc3ccccc23)Oc2ccc(NC(=O)Nc3ccc(C(F)(F)F)cc3)cc2C1=O,inactive
17,C[C@@](N)(C(=O)O)c1ccc(-c2nn[nH]n2)cc1,inactive
18,O=c1c(-c2ccc(O)cc2)coc2cc(O[C@@H]3O[C@H](CO)[C@@H](O)[C@H](O)[C@H]3O)ccc12,inactive
19,O=C1OC(=O)[C@H]2[C@@H]1[C@H]1CC[C@H]2O1,active
20,C[C@@H]1CN([C@H](C)CO)C(=O)c2cc(NC(=O)Nc3ccc(F)cc3)ccc2O[C@@H](C)CCCCO[C@H]1CN(C)Cc1ccccc1,active
21,C[C@@H]1CN([C@@H](C)CO)C(=O)c2cc(C#Cc3ccc(F)cc3)cnc2O[C@@H]1CN(C)CC1CCOCC1,inactive

row,Compound,cytotoxicity call
1,C[C@@H]1CN([C@H](C)CO)C(=O)c2cccc(NS(=O)(=O)c3cn(C)cn3)c2O[C@@H]1CN(C)Cc1ccncc1,inactive
2,C[C@@H]1CCCCO[C@H](CN(C)S(=O)(=O)c2ccccc2)[C@@H](C)CN([C@@H](C)CO)C(=O)c2cc(NC(=O)CCC(F)(F)F)ccc2O1,inactive
3,Cc1noc(C)c1S(=O)(=O)Nc1ccc2c(c1)C(=O)N([C@H](C)CO)C[C@H](C)[C@@H](CN(C)S(=O)(=O)c1cccs1)O2,inactive
4,C[C@@H]1CCCCO[C@@H](CN(C)Cc2ccc(C(F)(F)F)cc2)[C@H](C)CN([C@H](C)CO)C(=O)c2cc(NS(=O)(=O)c3ccc(F)cc3)ccc2O1,inactive
5,C[C@@H]1CN([C@H](C)CO)C(=O)c2cc(C#CC3CCCC3)cnc2O[C@@H]1CN(C)S(=O)(=O)c1cccc(F)c1,inactive
6,C[C@H](CO)N1C[C@H](C)[C@H](CN(C)C(=O)Nc2ccc(C(F)(F)F)cc2)OCc2cnnn2CCCC1=O,active
7,C[C@@H]1CN([C@H](C)CO)C(=O)Cc2cc(NC(=O)Nc3ccc4c(c3)OCO4)ccc2O[C@@H]1CN(C)Cc1ccc(Oc2ccccc2)cc1,active
8,Cc1ccc(C(=O)Oc2ccc(/C=N/c3cccs3)cc2)cc1,active
9,COc1ccc(C#Cc2cnc3c(c2)C(=O)N([C@@H](C)CO)C[C@H](C)[C@@H](CN(C)C(=O)CN(C)C)O3)cc1,inactive
10,C[C@@H]1CN([C@@H](C)CO)C(=O)c2cc(NC(=O)Nc3ccc(F)cc3)ccc2O[C@H]1CN(C)CC1CCCCC1,inactive
11,C/C=C/c1ccc2c(c1)O[C@H](CN(C)Cc1ccc(C(=O)O)cc1)[C@@H](C)CN([C@@H](C)CO)S2(=O)=O,inactive
12,C[C@H]1CN([C@@H](C)CO)C(=O)c2cccc(NC(=O)c3ccc(-c4nccs4)cc3)c2O[C@@H]1CN(C)Cc1ccc(Cl)c(Cl)c1,inactive
13,O=S1(=O)[C@@H]2C[C@H]3C=CC2(CN1C1CC1)O3,inactive
14,C[C@@H]1CCCCO[C@H](CN(C)Cc2ccccc2)[C@H](C)CN([C@@H](C)CO)C(=O)c2cc(NC(=O)Nc3ccc(F)cc3)ccc2O1,active
15,O=C(NCCO)c1cc2ccccc2oc1=O,inactive
16,COc1ccc(S(=O)(=O)N(C)C[C@@H]2Oc3c(NC(=O)Nc4cccc5ccccc45)cccc3C(=O)N([C@@H](C)CO)C[C@@H]2C)cc1,inactive
17,O=C(O)CN1CCCCC1=O,inactive
18,O=C(C[C@@H]1C[C@H]2c3cc(NC(=O)c4ccc5c(c4)OCO5)ccc3O[C@H]2[C@@H](CO)O1)NCc1ccc(Oc2ccccc2)cc1,inactive
19,Cc1ccc(S(=O)(=O)N(C)C[C@@H]2Oc3c(NC(=O)c4ccncc4)cccc3C(=O)N([C@H](C)CO)C[C@H]2C)cc1,inactive
20,C[C@@H]1CN([C@H](C)CO)C(=O)c2cccc(NC(=O)c3nc4ccccc4s3)c2O[C@H]1CN(C)C(=O)Nc1ccc(F)cc1,inactive
